± gives the standard deviation of the averaged measurements. In all, about 33,000 sequences were measured (“E-score (rank enrichment, -0.5 to 0.5)”: median about -0.0068, highest 2% from about 0.24 on). The sample as a whole holds a higher share of the highest values than the screen did.
System: muMax20 (Max(13-93) K31hArg/K57hArg, M65Nle)
Experiment: PBM 8-mer E-score (E-score (rank enrichment, -0.5 to 0.5)); higher = stronger preferential binding
Description: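 Protein binding microarray (universal PBM chip covering all 10-mers in fixed probe flanks) with chemically synthesized human Max(13-93) bHLH-LZ analogs (not full-length Max) bearing noncanonical residues (hArg, Tha, Aib, Nle at 65) and aromatic Cys staples. Read-out per 8-mer (and its reverse complement): E-score (rank-based enrichment, -0.5 to 0.5) and Z-score of median probe intensity.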

Sequence	PBM 8-mer E-score
CGCAGTGC	-0.12 ± 0.2
AAAGATAG	0.0409 ± 0.14
TCACGTGA	0.442 ± 0.044
ATATGATG	0.193 ± 0.013
ACTATGGC	-0.0571 ± 0.07
ATATACGC	0.0468 ± 0.016
ACTCCTCT	-0.0496 ± 0.01
TATTATAA	0.28 ± 0.079
CATATACA	0.254 ± 0.031
AGCGGCCC	-0.191 ± 0.026
ACGTTTGC	0.0313 ± 0.0058
ATAAACTA	0.276 ± 0.041
CAAAGCTG	0.0952 ± 0.083
TATGTGCA	0.175 ± 0.068
CCTTAAGA	0.0233 ± 0.059
CTATATGC	0.238 ± 0.043
GTGCCCTA	-0.0334 ± 0.02
AACTGTAG	-0.00575 ± 0.073
ATAAATTA	0.262 ± 0.08
AACCCCAA	0.259 ± 0.015
CACATGTC	0.12 ± 0.087
ACATGTGC	0.265 ± 0.089

Sequence	PBM 8-mer E-score
AACACTCT	-0.00142 ± 0.039
GAAGAGTC	0.089 ± 0.11
TCGTGTAA	0.13 ± 0.07
CTTGTATC	0.0905 ± 0.026
ATATACGA	0.247 ± 0.017
CCAGAACA	0.162 ± 0.0036
AACCACGC	-0.0767 ± 0.24
AACGTGAG	0.0485 ± 0.088
CCAAGTGA	-0.0263 ± 0.0041
GGCGGACA	-0.0909 ± 0.047
ATAATACA	0.281 ± 0.027
TCATGAGA	0.111 ± 0.0016
AATATACA	0.293 ± 0.01
GCGAAGCA	0.0453 ± 0.032
CAGGCTCA	-0.0417 ± 0.019
GATAAAGA	0.195 ± 0.048
GTACAAGA	0.119 ± 0.012
AGCTCCTA	-0.251 ± 0.015
CAGAGCCA	-0.17 ± 0.01
ACGTGTTC	0.292 ± 0.0076
AGCATGTC	0.0591 ± 0.078
ACATTATA	0.21 ± 0.031

Sequence	PBM 8-mer E-score
ATAACGCG	0.073 ± 0.11
GAGTTATA	0.173 ± 0.0073
AAATGTAG	0.0928 ± 0.084
ATAATTAG	0.223 ± 0.1
CACGCGAC	0.245 ± 0.15
ATATTTTA	0.203 ± 0.0096
CACGTATC	0.158 ± 0.0092
CTGGAGCC	-0.177 ± 0.015
ATATAACC	0.171 ± 0.041
ACGATAGA	-0.0358 ± 0.083
GCTCCACA	-0.0777 ± 0.035
TCATGCAA	0.277 ± 0.021
CGGTCCAG	-0.279 ± 0.069
AACGGCCG	-0.0126 ± 0.14
AACATGTC	0.12 ± 0.025
AATGTTGT	0.28 ± 0.01
CCGGCCCG	-0.259 ± 0.054
GAAAACCC	0.11 ± 0.0093
CGAGCACC	-0.226 ± 0.0053
AGAACTCC	-0.0617 ± 0.081
ACACATCT	0.11 ± 0.072
CTCGTACA	0.041 ± 0.08

Sequence	PBM 8-mer E-score
GGACAGCC	-0.155 ± 0.053
CCGTGTCA	-0.0799 ± 0.0084
ATGCTCAA	0.0249 ± 0.035
TAATATTA	0.337 ± 0.011
ATATACAA	0.229 ± 0.069
AAGCACGT	0.297 ± 0.12
CCACCCCC	-0.12 ± 0.084
AACACGCG	0.202 ± 0.042
AGCACATC	-0.0692 ± 0.013
TCAATAAA	0.114 ± 0.043
CATAAATA	0.318 ± 0.035
ACTATATG	0.191 ± 0.089
GTGATGTA	0.2775 ± 0.00062
TAATTGTA	0.146 ± 0.091
ACAGCGGA	-0.0346 ± 0.033
ACACAGGA	0.0105 ± 0.0057
ATGGGCGG	0.009 ± 0.039
CCGTGGTA	-0.0136 ± 0.0022
GAACATAA	0.123 ± 0.095
CCGGCAAA	-0.223 ± 0.11
CTACGTGA	-0.0185 ± 0.092
ATAACACA	0.186 ± 0.067

Sequence	PBM 8-mer E-score
TGGCGGAA	-0.0751 ± 0.029
AATCTGCC	-0.0641 ± 0.019
AATAAATA	0.245 ± 0.06
AGAATATC	0.129 ± 0.027
GTCTGCCA	-0.165 ± 0.0054
CGGCTACC	-0.274 ± 0.058
ATAGGACC	-0.0994 ± 0.04
ACTCGCGG	-0.0552 ± 0.016
ATGTGTAG	0.239 ± 0.068
ATCCTCAA	-0.0775 ± 0.063
CCATGTAG	0.0489 ± 0.046
AGCGTTGC	-0.0889 ± 0.092
CTATTAAA	0.159 ± 0.025
AGCCCCTC	0.0302 ± 0.046
CCCGAACC	-0.159 ± 0.21
GATGTGTA	0.17 ± 0.024
GAGCATGC	0.217 ± 0.12
AGTACTAC	0.28 ± 0.035
ATCATGTA	0.108 ± 0.027
CATATTAC	0.0522 ± 0.03
CCAACCAG	-0.16 ± 0.022

Source: the supplement of paper PMC12636033
